Data: PubChem BioAssay (Tox21)
Inconclusive results are not listed. Active and inactive are the calls of the source. Unless noted, the call rests on the fitted dose curve; in most records, active means well fitted curve in the direction sought with a large enough effect in the repeat runs; inconclusive means weak or mixed curves; inactive means no such curve, though single readings can be large; an effect the other way counts as inactive or inconclusive.

How the values were obtained:
[1] = qHTS assay to identify aromatase inhibitors - cell viability counter screen (AID 743084);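 further: cells stimulated with testosterone during compound exposure; nearly all actives have a fitted effect of over 55% in size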
[2] = qHTS assay to identify small molecule that activate the aryl hydrocarbon receptor (AhR) signaling pathway - cell viability counter screen (AID 743086); further: nearly all actives have a fitted effect of over 45% in size; further: potency means the concentration at half of the fitted maximal effect;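 on viability change, negative = cytotoxic: HepG2 liver cells carrying the AhR DRE luciferase reporter; series mostly up to about 70 µM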
Method in brief: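 HepG2-AhR-luc (HG2L7.5c1) cells, 4000/well, were preincubated 5 h at 37C, exposed to compound in qHTS format for 24 hr at 37C, then given CellTiter-Fluor for 30 min; viability was read as fluorescence in the reporter wells.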

[3] = qHTS assay to identify small molecule antagonists of the peroxisome proliferator-activated receptor gamma (PPARg) signaling pathway - cell viability counter screen (AID 743194); further: nearly all actives have a fitted effect of over 55% in size
Method in brief: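 PPARg-UAS-bla HEK293H cells were plated, rested 5 h at 37 C, then treated with compounds plus rosiglitazone (50 nM final) for 17 h at 37 C; viability was then read by CellTiter-Glo luminescence after 30 min at room temperature.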

[4] = qHTS assay for small molecule agonists of the antioxidant response element (ARE) signaling pathway (AID 743202; active means well fitted activation curve with a large enough effect in the signal ratio in the repeat runs, not every such curve was filed as active; the % refers to the signal ratio; further: potency means the concentration at half of the fitted maximal effect)
Method in brief: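 Following a 16 h, 37 C exposure of reporter HepG2 cells (ARE-driven beta-lactamase, 2,000 cells/well) to compounds, FRET substrate was applied for 2 h at room temperature and fluorescence intensity recorded.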

[5] = qHTS assay for small molecule agonists of the antioxidant response element (ARE) signaling pathway - cell viability counter screen (AID 743203; calls by dose curve; further: nearly all actives have a fitted effect of over 55% in size)
Method in brief: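 Measured in the same wells as the beta-lactamase ARE reporter, this read-out is CellTiter-Glo luminescence from HepG2 ARE-bla cells given compounds for 16 hrs.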

[6] = qHTS assay for small molecule activators of the heat shock response signaling pathway - cell viability counter screen (AID 743209); further: nearly all actives have a fitted effect of over 50% in size
Method in brief: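 Same-well multiplex: after 2.5 h room-temperature incubation with LiveBLAzer B/G substrate and fluorescence reading, CellTiter-Glo reagent was added to HSE-bla HeLa cells that had received compound for 5 h at 37 C; luminescence read after 30 min.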

[7] = qHTS assay for small molecule activators of the heat shock response signaling pathway (AID 743210; active means well fitted activation curve with a large enough effect in the signal ratio in the repeat runs, with a control signal flat, not every such curve was filed as active; the % refers to the signal ratio; further: series mostly up to about 63 µM)
Method in brief: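 Heat shock element–beta-lactamase HeLa reporter cells; qHTS with compounds for 5 h at 37 C; detection by FRET substrate fluorescence after 2.5 h at RT.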

[8] = target: Aryl hydrocarbon receptor (Homo sapiens) (UniProt P35869); test: qHTS assay to identify small molecule that activate the aryl hydrocarbon receptor (AhR) signaling pathway (AID 743085); further: nearly all actives have a fitted effect of over 15% in size; further: potency means the concentration at half of the fitted maximal effect;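 on activation: HG2L7.5c1 human HepG2 liver cells with stably integrated DRE-driven firefly reporter; series mostly up to about 70 µM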
Method in brief: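 Stably transfected human liver carcinoma cells (HG2L7.5c1; 20 DRE-firefly luciferase) were incubated 5 h, dosed, and kept 24 h at 37C. Agonism was scored from increased luciferase luminescence.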

[9] = target: Peroxisome proliferator-activated receptor gamma (Homo sapiens) (UniProt P37231); test: qHTS assay to identify small molecule agonists of the peroxisome proliferator-activated receptor gamma (PPARg) signaling pathway (AID 743094; active means well fitted activation curve with a large enough effect in the signal ratio in the repeat runs, not every such curve was filed as active; the % refers to the signal ratio)
Method in brief: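 Cell-based bla reporter, HEK293H background, PPARg-driven UAS. Pre-incubation 5 h, 37C, 5% CO2. Compound 17 h, 37C. Substrate 1 h RT; fluorescence.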

[10] = target: Peroxisome proliferator-activated receptor gamma (Homo sapiens) (UniProt P37231); test: qHTS assay to identify small molecule antagonists of the peroxisome proliferator-activated receptor gamma (PPARg) signaling pathway (AID 743191; calls by dose curve; further: nearly all actives have a fitted effect of over 30% in size; further: potency means the concentration at half of the fitted maximal effect; on ratio activity, negative = inhibition: series mostly up to about 63 µM)
Method in brief: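 GeneBLAzer PPARg UAS-bla HEK293H cells carrying a UAS-driven beta-lactamase reporter were plated at 3000 cells/well, preincubated 5 h at 37C, then given compound for 17 h at 37C; LiveBLAzer B/G FRET substrate was read after 1 h at room temperature.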
On the % scale 0 is the no-effect control and ±100 the full control effect.

Sequence of Aryl hydrocarbon receptor (Homo sapiens) (P35869 whole entry, looked up): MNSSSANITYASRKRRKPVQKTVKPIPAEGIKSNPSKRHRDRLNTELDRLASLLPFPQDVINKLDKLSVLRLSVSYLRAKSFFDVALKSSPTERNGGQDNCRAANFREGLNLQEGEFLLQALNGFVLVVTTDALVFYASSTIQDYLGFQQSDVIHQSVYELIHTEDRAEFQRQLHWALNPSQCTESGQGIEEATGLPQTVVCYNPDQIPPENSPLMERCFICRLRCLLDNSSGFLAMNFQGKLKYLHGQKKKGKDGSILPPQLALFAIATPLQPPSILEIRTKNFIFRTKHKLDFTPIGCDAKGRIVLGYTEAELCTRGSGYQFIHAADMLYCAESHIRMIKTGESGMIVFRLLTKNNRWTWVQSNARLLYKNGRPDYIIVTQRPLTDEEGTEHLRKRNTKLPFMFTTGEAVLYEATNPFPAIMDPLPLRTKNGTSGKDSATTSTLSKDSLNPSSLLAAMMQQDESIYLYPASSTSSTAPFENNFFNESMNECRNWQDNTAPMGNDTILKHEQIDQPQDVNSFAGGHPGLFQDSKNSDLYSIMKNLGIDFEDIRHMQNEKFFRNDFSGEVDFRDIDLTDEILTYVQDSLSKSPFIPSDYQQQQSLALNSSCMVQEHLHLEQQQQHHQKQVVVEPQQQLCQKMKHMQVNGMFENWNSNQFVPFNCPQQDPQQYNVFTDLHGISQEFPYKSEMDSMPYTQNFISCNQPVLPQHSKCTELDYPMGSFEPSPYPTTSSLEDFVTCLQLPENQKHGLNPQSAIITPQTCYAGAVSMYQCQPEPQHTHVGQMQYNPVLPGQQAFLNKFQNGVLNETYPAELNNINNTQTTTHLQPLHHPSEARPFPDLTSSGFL
Sequence of Peroxisome proliferator-activated receptor gamma (Homo sapiens) (P37231 whole entry, looked up): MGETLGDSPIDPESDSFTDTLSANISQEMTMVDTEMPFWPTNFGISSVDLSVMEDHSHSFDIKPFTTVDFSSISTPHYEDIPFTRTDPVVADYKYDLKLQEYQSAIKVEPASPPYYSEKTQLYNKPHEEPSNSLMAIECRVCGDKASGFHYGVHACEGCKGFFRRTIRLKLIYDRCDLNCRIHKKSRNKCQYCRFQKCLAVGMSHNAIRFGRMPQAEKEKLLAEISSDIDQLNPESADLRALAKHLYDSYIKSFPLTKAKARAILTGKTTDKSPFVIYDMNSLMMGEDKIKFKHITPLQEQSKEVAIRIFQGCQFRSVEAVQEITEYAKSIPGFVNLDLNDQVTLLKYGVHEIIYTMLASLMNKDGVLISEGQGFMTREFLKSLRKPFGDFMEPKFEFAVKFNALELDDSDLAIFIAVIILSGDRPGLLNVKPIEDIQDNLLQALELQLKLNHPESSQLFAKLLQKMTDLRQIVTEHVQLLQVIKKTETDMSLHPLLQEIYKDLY

CCN(CC)CC(=O)Nc1c(C)cccc1C
inactive: Potency [1] | Potency [2] | outcome [3] | Potency [4] | outcome [5] | outcome [6] | outcome [7]

CC(C)C[C@H](NC(=O)CNC(=O)[C@H](Cc1ccc(O)cc1)NC(=O)[C@H](CO)NC(=O)[C@H](Cc1c[nH]c2ccccc12)NC(=O)[C@H](Cc1cnc[nH]1)NC(=O)[C@@H]1CCC(=O)N1)C(=O)N[C@@H](CCCN=C(N)N)C(=O)N1CCC[C@H]1C(=O)NCC(N)=O (stereo in doubt)
inactive: Potency [2] | Potency [4] | outcome [5] | outcome [6]

Cc1ccccc1N=O
inactive: Potency [2] | outcome [3] | outcome [5] | outcome [6] | outcome [7]

O=C(O)c1cc(Cl)cc([N+](=O)[O-])c1Cl
inactive: Potency [8] | Potency [2] | outcome [9] | Potency [10] | outcome [3] | outcome [5] | outcome [6]

COCCc1ccc(OCC2CO2)cc1 (stereo unspecified)
inactive: outcome [3] | outcome [6] | outcome [7]

COc1cc(N)ccc1C
inactive: Potency [2] | outcome [6] | outcome [7]

Cc1ccc2ccc(Cl)cc2n1
inactive: Potency [10] | outcome [3] | outcome [5] | outcome [6] | outcome [7]

COc1ccc2nc(SCc3ncc(C)c(OC)c3C)[nH]c2c1
inactive: Potency [10] | outcome [3] | Potency [4] | outcome [5] | outcome [6]

CN(CCOc1ccc(NS(C)(=O)=O)cc1)CCc1ccc(NS(C)(=O)=O)cc1
inactive: Potency [8] | Potency [2] | outcome [9] | outcome [3] | Potency [4] | outcome [5] | outcome [6] | outcome [7]

O=C1CC(c2ccc(Cl)cc2)CC(=O)N1
inactive: Potency [10] | outcome [3] | Potency [4] | outcome [6] | outcome [7]

CC(C)C(=O)OCc1cccc(OC(=O)[C@@H]2N3C(=O)[C@@H](NC(=O)Cc4ccccc4)[C@H]3SC2(C)C)c1
inactive: Potency [10] | outcome [3] | Potency [4] | outcome [5] | outcome [7]

CC(C)(C)c1n[nH]c(=S)n(N)c1=O
inactive: Potency [1] | Potency [2] | outcome [3] | outcome [5] | outcome [6] | outcome [7]

CC1(CO)CN(c2ccccc2)NC1=O (stereo unspecified)
inactive: Potency [1] | Potency [2] | outcome [3] | outcome [5] | outcome [6] | outcome [7]

Oc1ccccc1-c1nnco1
inactive: outcome [3] | outcome [5] | outcome [6] | outcome [7]

O=P(O)(O)OP(=O)(O)O
inactive: Potency [2] | outcome [3] | Potency [4] | outcome [6] | outcome [7]

CCCOC(=O)C(C)O (stereo unspecified)
inactive: Potency [8] | Potency [2] | outcome [9] | Potency [10] | outcome [3] | outcome [5] | outcome [6]

Cc1cccc(OCC(O)CNC(C)(C)C)c1C (stereo unspecified)
inactive: Potency [10] | outcome [3] | outcome [5] | outcome [6] | outcome [7]

C=CC(OCC)OCC
inactive: Potency [2] | outcome [9] | outcome [3] | outcome [5] | outcome [6] | outcome [7]
active: Potency [8] 60.4 µM

C=C(C)C(=O)OCc1ccccc1
inactive: Potency [8] | Potency [2] | outcome [9] | Potency [10] | outcome [3] | outcome [5] | outcome [6]

COc1ccc2c(c1OC)C(=O)O[C@@H]2[C@H]1c2c(cc3c(c2OC)OCO3)CCN1C
inactive: outcome [3] | Potency [4] | outcome [5] | outcome [6] | outcome [7]
active: Potency [2] 29.8 µM

O=C(OCC(O)CO)c1ccccc1Nc1ccnc2c(C(F)(F)F)cccc12 (stereo unspecified)
active: Potency [10] 16.8 µM | Potency [4] 26.6 µM
inactive: outcome [3] | outcome [5] | outcome [6] | outcome [7]

O=C(NCC(O)CO)c1c(I)c(C(=O)NCC(O)CO)c(I)c(N(CCO)C(=O)CO)c1I (stereo unspecified)
inactive: Potency [2] | outcome [3] | outcome [5] | outcome [6] | outcome [7]

CN1CCN(CC(=O)N2c3ccccc3C(=O)Nc3cccnc32)CC1
inactive: Potency [8] | Potency [2] | outcome [9] | ratio activity, negative = inhibition [10] 0.895% [at 5.95 µM] | activity change, negative = cytotoxicity [3] 4.99% [at 5.95 µM] | activation [4] 3.2% [at 8.36 µM] | viability change, negative = cytotoxic [5] 1.72% [at 8.36 µM] | activation [7] -0.267% [at 5.95 µM]

CC(C)=CCOC(=O)c1ccccc1
inactive: Potency [2] | outcome [3] | outcome [5] | outcome [6] | outcome [7]

CC(C)CCCCOC(=O)c1ccccc1C(=O)OCCCCC(C)C
inactive: Potency [8] | Potency [2] | outcome [9] | Potency [10] | outcome [3] | Potency [4] | outcome [5] | outcome [6] | outcome [7]

O=C(c1ccc(O)cc1)c1ccc(O)c(O)c1O
inactive: outcome [9] | outcome [3] | Potency [4] | outcome [5] | outcome [6] | outcome [7]
active: Potency [8] 61.4 µM

CCC(C)NC(N)=O (stereo unspecified)
inactive: Potency [2] | outcome [9] | outcome [3] | Potency [4] | outcome [5] | outcome [6] | outcome [7]

CC(C)(C)c1nnc(NS(=O)(=O)c2ccc(N)cc2)s1
inactive: outcome [3] | Potency [4] | outcome [5] | outcome [6] | outcome [7]

CCOCCOC(=O)/C=C/c1ccc(OC)cc1
inactive: Potency [10] | outcome [3] | outcome [5] | outcome [6] | outcome [7]

COC(=O)C1CC(=O)C(C(=O)OC)CC1=O (stereo unspecified)
inactive: activation [8] 0.473% [at 8.47 µM] | viability change, negative = cytotoxic [2] 14.4% [at 8.47 µM] | activation [9] -2.09% [at 7.08 µM] | ratio activity, negative = inhibition [10] 0.96% [at 5.95 µM] | activity change, negative = cytotoxicity [3] 17.9% [at 5.95 µM] | activation [4] -4.53% [at 8.36 µM] | viability change, negative = cytotoxic [5] -0.839% [at 8.36 µM] | activity change, negative = cytotoxicity [6] 12.2% [at 5.95 µM]

CCC(C)(CCC(C)C)C(=O)O (stereo unspecified)
inactive: Potency [2] | outcome [3] | Potency [4] | outcome [5] | outcome [6]

Cc1[nH]cnc1-c1ccc(Cl)cc1
inactive: Potency [10] | outcome [3] | Potency [4] | outcome [5] | outcome [6] | outcome [7]
